KCNQ2 block: inhibitors of rat KCNQ2 potassium channel | O88943 | CHO-K1 KCNQ2, FluxOR thallium flux, 20 min; stronger effect = lower value | B-score at 10 µM | 1.1% of 310,000 active | AID 2156;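 active means fluorescence ratio B-score at most minus 3 library SDs, with starting brightness B-score within 2 library SDs, cut at about -5.5 in these data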
KCNQ2 enhance: KCNQ2 (rat) channel potentiation | CHO-K1 KCNQ2, FluxOR thallium flux fluorescence; stronger effect = higher value | B-score at 10 µM | 0.54% of 310,000 active | AID 2239;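 active means fluorescence ratio B-score at least 3 SD of library B-scores, with initial fluorescence B-score within 3 of them, cut at about 5.3 in these data; same plate scores as AID 2156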;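 further: B-score of peak minus minimum over baseline fluorescence ratio after K+ and Tl+ stimulus; positive B-score means potentiation of KCNQ2 with more thallium influx and brighter signal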
Active calls of the source: *. Most compounds without a hit are left out; they make up all but 1.6% or so of the library.

For CCCN(CCC)C(=O)Cn1c(=O)c2sccc2n2c(=S)sc(-c3ccccc3)c12 the results were KCNQ2 block inactive.
For O=C(COc1ccccc1)Nc1cc(C(F)(F)F)ccc1N1CCCC1 the results were KCNQ2 block inactive.
`CC(Sc1nc2ccccc2c(=O)n1CCc1ccc(S(N)(=O)=O)cc1)C(=O)NC(N)=O` (configuration not stated) gave KCNQ2 block inactive and KCNQ2 enhance 1.14.
Screening Cc1cc(C)cc(OC(=O)COc2ccccc2C)c1 returned KCNQ2 block inactive.
Screening CCn1c(CNC(=O)c2ccc(F)cc2)cc2ccccc21 returned KCNQ2 block inactive and KCNQ2 enhance 3.59.
Screening Cc1nc(SCC(=O)Nc2nnc(C(C)C)s2)n[nH]1 returned KCNQ2 block inactive and KCNQ2 enhance 0.28.
Screening Cc1oc(-c2ccccc2F)nc1CN1CCC(C(=O)NC2CCCc3ccccc32)CC1 (configuration not stated) returned KCNQ2 block -7.33* and KCNQ2 enhance -7.33.
Screening CCOC(=O)C(Cc1ccccc1)C(=O)Nc1cccc2ccccc12 (configuration not stated) returned KCNQ2 block -5.85* and KCNQ2 enhance -5.85.
Cc1nc2cc(NCc3nc4ccccc4n3Cc3ccccc3)ccc2n1C was read as KCNQ2 block inactive.
For C/C(CCC(=O)O)=N/Nc1ccc([N+](=O)[O-])cc1[N+](=O)[O-] the results were KCNQ2 block inactive and KCNQ2 enhance 1.62.
`COc1ccc(CCC(C)NCc2ccccc2OC)cc1` (configuration not stated) gave KCNQ2 block inactive and KCNQ2 enhance 1.04.
For O=C1C2=C(C(c3ccccc3)=NCCN2)C(c2cccc([N+](=O)[O-])c2)N1c1ccccc1 (configuration not stated) the results were KCNQ2 block inactive and KCNQ2 enhance 0.01.
Screening CC1CN(CCCCOc2ccc(Cl)c3ccccc23)CC(C)O1 (configuration not stated) returned KCNQ2 block inactive.
For COc1ccccc1OCC(=O)N/N=C1\CCc2ccccc21 the results were KCNQ2 block -5.64* and KCNQ2 enhance -5.64.
Screening O=C1CC(c2ccc(Br)cc2)NC(c2ccc(Br)cc2)C1c1ccccc1 (configuration not stated) returned KCNQ2 block -5.74* and KCNQ2 enhance -5.74.
Screening O=C(Nc1ccc(F)c(F)c1)c1ccc(F)c(S(=O)(=O)N2CCC3(CC2)OCCO3)c1 returned KCNQ2 block inactive and KCNQ2 enhance 5.44*.
`CCN1C(c2ccccc2)C(C)C(=O)C(C)C1c1ccccc1` (configuration not stated) gave KCNQ2 block -8.45* and KCNQ2 enhance -8.45.
For Cc1ccc(C)c(S(=O)(=O)N2CCCCC2CCNC(=O)C(=O)NCc2ccco2)c1 (configuration not stated) the results were KCNQ2 block inactive.
`CCOc1ccc(NC(=S)N2CCN(S(=O)(=O)c3ccccc3)CC2)cc1` gave KCNQ2 block inactive.
`Cc1ccc(NC(=O)NCC2CCN(Cc3cc(C)ccc3Cl)CC2)c(C)c1` gave KCNQ2 block inactive and KCNQ2 enhance 4.81.
`CN1/C(=C\C(=O)COC(=O)c2ccc(O)c(O)c2)C(C)(C)c2ccccc21` gave KCNQ2 block -6.51* and KCNQ2 enhance -6.51.
For O=C(Nc1ccccc1N1CCCC1)C1CCN(S(=O)(=O)c2cccc(C(F)(F)F)c2)CC1 the results were KCNQ2 block inactive.
Screening O=C(C1=C(O)C(=O)N(CC2CCCO2)C1c1ccccc1F)c1ccco1 (configuration not stated) returned KCNQ2 block inactive.
Cc1ccc(-c2cc(C(=O)NCCCn3ccnc3)c3ccccc3n2)s1 was read as KCNQ2 block inactive.
Cc1ccc(NC(=O)CCNS(=O)(=O)c2ccc(Br)s2)cc1 was read as KCNQ2 block inactive and KCNQ2 enhance 0.81.
`COc1ccc(CN(C(=O)CSc2nnc(-c3ccccc3C)o2)c2ccc(F)cc2)cc1` gave KCNQ2 block -6.42* and KCNQ2 enhance -6.42.
Screening COc1ccccc1C(=O)NCCN1CCN(c2ccccc2)CC1 returned KCNQ2 block inactive.
For O=c1c2ccccc2nc(-c2ccccc2)n1/N=C/c1ccc([N+](=O)[O-])cc1 the results were KCNQ2 block -7.61* and KCNQ2 enhance -7.61.
Screening COC(=O)C(Cc1ccc(OC(=O)c2ccccc2C)cc1)N1Cc2ccccc2C1=O (configuration not stated) returned KCNQ2 block -5.86* and KCNQ2 enhance -5.86.
For O=C(NC(=S)N1CCCCCC1)c1ccccc1Cl the results were KCNQ2 block inactive and KCNQ2 enhance 4.3.
`COc1cc2c(cc1OC)C(c1ccc(-c3ccc(Cl)c(Cl)c3)o1)=NCC2` gave KCNQ2 block -8.83* and KCNQ2 enhance -8.83.
Screening C=CCN1CCN(C(=O)c2ccc3c(c2)OCO3)CC1 returned KCNQ2 block inactive and KCNQ2 enhance 0.29.
Screening COc1ccc(NC(=O)[C@H](Cc2c[nH]c3ccccc23)NC(=O)[C@@H]2Cc3ccccc3CN2)cc1 returned KCNQ2 block inactive.
For CCc1nc(SCC(=O)Nc2ccccc2OC)c2c(C)c(C)sc2n1 the results were KCNQ2 block -5.8* and KCNQ2 enhance -5.8.
Screening CCCOc1ccc(-c2nc(N3CCN(C)CC3)c3ccccc3n2)cc1 returned KCNQ2 block -6.67* and KCNQ2 enhance -6.67.
Screening COc1ccc(/C=C2/S/C(=N/S(=O)(=O)Cc3ccccc3)NC2=O)cc1OC returned KCNQ2 block inactive and KCNQ2 enhance 0.02.
COc1ccc(-n2c(C)c(C)c3c(N)ncnc32)cc1 was read as KCNQ2 block inactive.
Screening Cc1ccc(C(=O)C2CCN(C(=S)NCCCOC(C)C)CC2)cc1 returned KCNQ2 block inactive.
`COc1ccc(N=C2S/C(=C\c3ccc(C)o3)C(=O)N2CC(C)C)cc1` gave KCNQ2 block -6.09* and KCNQ2 enhance -6.09.
For COC(=O)c1ccc(COC(=O)c2ccc(N(C)C)cc2)cc1 the results were KCNQ2 block inactive.
For Cc1cccc(/C=C/c2onc(C)c2S(=O)(=O)N2CCC(C(=O)N3CCC(C)CC3)CC2)c1 the results were KCNQ2 block inactive.
Screening O=C(OCn1ncc(Br)c(Br)c1=O)c1ccc(F)cc1 returned KCNQ2 block -5.6* and KCNQ2 enhance -5.6.
Screening Cc1ccc(NC(=O)c2ccco2)c(NC(=O)c2ccc(Cl)cc2)c1 returned KCNQ2 block inactive.
O=C(NCCCN1CCOCC1)c1ccccc1N1C(=O)[C@@H]2Cc3c([nH]c4ccccc34)C(c3cccc(Cl)c3)N2C1=O (some centres not stated) was read as KCNQ2 block -5.63* and KCNQ2 enhance -5.63.
Screening Cc1cccc2c1-c1sc(C(=O)N3CCCCC3)cc1CO2 returned KCNQ2 block inactive.
Cn1c(CNC(=O)C(Cc2ccccc2)NC(=O)c2ccccc2F)cc(=O)n(C)c1=O (configuration not stated) was read as KCNQ2 block inactive.
`Cc1ccc2cc(C(c3nnnn3C3CCCC3)N3CCN(c4ccc(F)cc4)CC3)c(=O)[nH]c2c1` (configuration not stated) gave KCNQ2 block inactive.

Screening results: PubChem BioAssay, Johns Hopkins Ion Channel Center
